The whole screen tested about 48,000 compounds, of which about 13,000 (27%) showed an effect of 50% or more. The list shows a part of the results.
Tested on: Wolbachia pipientis
Experiment: Anti-Wolbachia Cell-Based Screen
Format: functional
Parameters: scale not given: in the data most compounds retested in dose-response had high values
Conditions: 5 µM

| Compound | Percent Effect |
| --- | --- |
| CN(C)C(=O)CN1CCO[C@H]2CN(Cc3ccoc3)C[C@H]21 | 95.5% |
| Cc1nc(-c2ccccc2)n(CC(=O)N(C(C)C)C(C)C)n1 | 7.414% |
| CCn1nc(C(=O)N2CCCC2c2noc(C3CC3)n2)ccc1=O (configuration not stated) | -10.37% |
| Cc1csc(N2CCCN(C(=O)C(C)n3ccnc3)CC2)n1 (configuration not stated) | -4.315% |
| Cc1ccccc1CC(=O)N1CCc2c(ncnc2N2CCOCC2)C1 | 2.572% |
| Cc1oc(CN(C)C(=O)c2ccc(C(F)(F)F)cc2)cc1C(=O)O | -14.62% |
| O=C(CN1C[C@H]2C[C@H](OCc3ccccc3)C[C@H]2C1)N1CCOCC1 | 120.8% |
| CC(CN1CCOCC1)NC1CCN(Cc2cccc(O)c2)CC1 (configuration not stated) | -2.88% |
| CC(=O)N(C)CC(=O)Nc1cc(C(F)(F)F)c[nH]c1=O | -5.133% |
| CCNC(c1cccnc1)c1ccc(F)cc1F (configuration not stated) | 101.5% |
| COc1ccc(C(=O)N2CCC(Oc3ccccc3)(C(=O)O)CC2)o1 | -6.202% |
| CCn1ncc2c1C(COC)CN(Cc1ccc(F)cc1)C2.O=C(O)C(F)(F)F.O=C(O)C(F)(F)F (configuration not stated) | 110% |
| CN1CCN(Cc2cnn(-c3ccc(F)cc3)c2)[C@H]2CS(=O)(=O)C[C@H]21 | -6.219% |
| CCC(NCc1ccccn1)c1ccccc1OCC(=O)NC (configuration not stated) | 13.68% |
| Cc1cnc(N2C[C@H]3C[C@H](C(=O)N4CCN(C)CC4)N(C)[C@H]3C2)nc1.O=C(O)C(F)(F)F.O=C(O)C(F)(F)F.O=C(O)C(F)(F)F | 1.417% |
| Fc1ccc(-c2nc(CN3CCOC(Cn4cccn4)C3)co2)cc1 (configuration not stated) | 92.05% |

| Compound | Percent Effect |
| --- | --- |
| COC(=O)N1CCC(Nc2cccc(F)c2C(C)=O)CC1 | 7.066% |
| O=C(CO)N1CCCn2nnc(Cn3cccn3)c2C1 | -5.05% |
| Cc1oc(-c2ccoc2)nc1CN1CCCCC1CCc1ccccc1 (configuration not stated) | -13.12% |
| CCCNC(=O)c1ccc(S(=O)(=O)NCC2(COC)CCCC2)cc1 | 10.08% |
| COc1ccc(C(=O)N2CCCC(C)C2)cc1F (configuration not stated) | 8.733% |
| CNC(=O)NC(=O)C(NCc1cccs1)c1ccccc1 (configuration not stated) | -60.87% |
| CCNC(=O)c1cc(OC)c2cc(F)cc(C)c2n1 | 114.2% |
| CC(=O)N[C@@H]1CN(C2CCN(c3ccccc3F)CC2)C[C@H]1C(C)C | 33.97% |
| CCN1CC2(CC1=O)CN(C(=O)c1ccco1)CCN(C(=O)N(C)C)C2 (configuration not stated) | -10.83% |
| Cn1ccnc1CN1CCC2(CC1)CC(Oc1cccnc1)C2.O=C(O)C(F)(F)F.O=C(O)C(F)(F)F | -13.8% |
| Cc1noc(C)c1CN(C)C(=O)NC(C)c1cccs1 (configuration not stated) | -8.281% |
| O=C(COc1ccc2cccnc2c1)N1CCN[C@H]2CS(=O)(=O)C[C@H]21 | 2.711% |
| O=C(CC1CC1)N1CCCn2c(nnc2Cn2cccc2)C1 | -9.469% |
| COCCNC(=O)c1cc2c(s1)CCN2S(C)(=O)=O | 90.75% |
| Cc1nc(CN2CCCC(NCCOCC(F)(F)F)C2)no1 (configuration not stated) | -2.958% |
| Cc1nc2ccccc2n1Cc1cc(C(=O)N(C)C2CCOC2)n[nH]1 (configuration not stated) | 98.82% |
